# Results taken from PubChem BioAssay (NCATS).
# Inconclusive results are not listed. A call without a number means that no potency is given here. Unmarked numbers belong to inactive results. The source made the active and inactive calls. The call rests on the fitted dose curve; in most records, active means well fitted curve in the direction sought with a large enough effect; inconclusive means small, poorly fitted or top-dose-only effect, or another doubt; inactive means no such curve, though single readings can be large; an effect the other way counts as inactive or inconclusive.
# Experiments:
# [1] = biological target: Rap guanine nucleotide exchange factor 3 (Homo sapiens) (UniProt O95398); assay: Confirmatory qHTS for antagonist of cAMP-regulated guanine nucleotide exchange factor 3 (EPAC1) (AID 1645880); further: nearly all actives have a fitted effect of over 55% in size; further: potency means the concentration at half of the fitted maximal effect
# Sequence of Rap guanine nucleotide exchange factor 3 (Homo sapiens) (O95398 whole entry, looked up): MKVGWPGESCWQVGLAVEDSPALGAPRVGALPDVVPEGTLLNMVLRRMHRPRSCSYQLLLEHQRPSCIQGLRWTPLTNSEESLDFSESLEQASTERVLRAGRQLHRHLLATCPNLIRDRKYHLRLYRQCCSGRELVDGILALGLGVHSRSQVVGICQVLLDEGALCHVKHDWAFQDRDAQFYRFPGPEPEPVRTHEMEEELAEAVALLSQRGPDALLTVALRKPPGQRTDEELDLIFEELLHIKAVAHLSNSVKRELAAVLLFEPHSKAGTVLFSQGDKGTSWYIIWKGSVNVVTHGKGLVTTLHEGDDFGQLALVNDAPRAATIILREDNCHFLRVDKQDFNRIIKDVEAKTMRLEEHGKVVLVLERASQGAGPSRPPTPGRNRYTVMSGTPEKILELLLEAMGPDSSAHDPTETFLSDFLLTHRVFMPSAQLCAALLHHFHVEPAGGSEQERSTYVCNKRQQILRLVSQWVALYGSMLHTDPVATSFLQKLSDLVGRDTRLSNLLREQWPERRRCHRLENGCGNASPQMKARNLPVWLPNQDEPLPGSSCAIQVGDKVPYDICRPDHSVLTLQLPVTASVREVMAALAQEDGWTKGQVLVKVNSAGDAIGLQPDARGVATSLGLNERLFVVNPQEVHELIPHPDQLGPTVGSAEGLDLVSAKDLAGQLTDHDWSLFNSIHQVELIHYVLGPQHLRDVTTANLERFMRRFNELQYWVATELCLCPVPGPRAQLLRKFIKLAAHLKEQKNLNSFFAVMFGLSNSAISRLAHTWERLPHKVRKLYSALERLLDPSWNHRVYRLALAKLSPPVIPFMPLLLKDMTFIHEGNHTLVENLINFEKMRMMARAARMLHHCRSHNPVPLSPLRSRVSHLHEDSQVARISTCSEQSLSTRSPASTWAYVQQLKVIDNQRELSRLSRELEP
# How it was run: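 Nucleotide exchange uses 100 nM EPAC1, 250 nM RAP1B-BODIPY-GDP and 50 uM GDP, with compounds in a concentration-titration series. After 5 min at room temperature, fluorescence (480 nm ex/540 nm em) is read every 5 min for 30 min. Data are normalized to control ATA and DMSO.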
# [2] = biological target: Rap guanine nucleotide exchange factor 3 (Homo sapiens) (UniProt O95398); assay: Confirmatory qHTS for agonist of cAMP-regulated guanine nucleotide exchange factor 3 (EPAC1) (AID 1645881); further: nearly all actives have a fitted effect of over 75% in size; further: potency means the concentration at half of the fitted maximal effect;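 on activation: EPAC1 catalysed release of BODIPY-GDP from Rap1B seen as fluorescence loss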
# [3] = biological target: Rap guanine nucleotide exchange factor 4 (Homo sapiens) (UniProt Q8WZA2); assay: Confirmatory qHTS for agonist of cAMP-regulated guanine nucleotide exchange factor 4 (EPAC2) (AID 1645884);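 further: nucleotide exchange releases bodipy-GDP from Rap1 and this lowers its fluorescence; nearly all actives have a fitted effect of over 65% in size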; further: potency means the concentration at half of the fitted maximal effect
# Sequence of Rap guanine nucleotide exchange factor 4 (Homo sapiens) (Q8WZA2 whole entry, looked up): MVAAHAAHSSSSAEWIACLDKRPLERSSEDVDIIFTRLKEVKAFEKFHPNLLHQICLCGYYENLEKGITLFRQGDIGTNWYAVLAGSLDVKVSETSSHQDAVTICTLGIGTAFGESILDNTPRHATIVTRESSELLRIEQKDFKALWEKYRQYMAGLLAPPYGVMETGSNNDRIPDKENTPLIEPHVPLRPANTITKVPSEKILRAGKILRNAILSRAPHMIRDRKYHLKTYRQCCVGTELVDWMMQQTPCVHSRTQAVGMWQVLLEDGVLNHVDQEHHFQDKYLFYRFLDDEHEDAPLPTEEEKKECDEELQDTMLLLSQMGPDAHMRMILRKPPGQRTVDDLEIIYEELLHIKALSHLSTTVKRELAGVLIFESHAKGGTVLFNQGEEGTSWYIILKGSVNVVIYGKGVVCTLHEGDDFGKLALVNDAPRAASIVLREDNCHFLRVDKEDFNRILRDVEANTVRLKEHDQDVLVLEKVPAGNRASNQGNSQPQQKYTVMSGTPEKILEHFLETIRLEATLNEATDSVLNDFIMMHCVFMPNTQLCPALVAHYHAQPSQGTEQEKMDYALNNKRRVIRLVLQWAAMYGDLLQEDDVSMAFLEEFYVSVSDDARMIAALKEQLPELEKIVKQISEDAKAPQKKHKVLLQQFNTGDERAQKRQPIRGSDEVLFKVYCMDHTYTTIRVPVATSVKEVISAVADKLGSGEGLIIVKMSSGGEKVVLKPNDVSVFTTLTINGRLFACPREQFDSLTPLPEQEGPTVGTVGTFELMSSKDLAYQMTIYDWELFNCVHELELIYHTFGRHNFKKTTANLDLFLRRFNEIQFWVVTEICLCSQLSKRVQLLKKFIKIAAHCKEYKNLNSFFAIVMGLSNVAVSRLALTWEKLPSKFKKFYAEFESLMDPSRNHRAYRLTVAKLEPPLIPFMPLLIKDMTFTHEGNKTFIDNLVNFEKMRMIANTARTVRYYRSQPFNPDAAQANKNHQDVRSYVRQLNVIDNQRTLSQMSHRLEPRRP
# [4] = biological target: Rap guanine nucleotide exchange factor 4 (Homo sapiens) (UniProt Q8WZA2); assay: Confirmatory qHTS for antagonist of cAMP-regulated guanine nucleotide exchange factor 4 (EPAC2) (AID 1645885); further: nearly all actives have a fitted effect of over 25% in size; further: potency means the concentration at half of the fitted maximal effect
# [5] = biological target: Rap guanine nucleotide exchange factor 3 (Homo sapiens) (UniProt O95398); assay: Counterscreen qHTS for antagonist of cAMP-regulated guanine nucleotide exchange factor 3 (EPAC1) (AID 1645888);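 further: fluorescence loss as bound BODIPY-GDP is released from Rap1B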
# How it was run: (§1)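 Measured: fluorescence of BODIPY-GDP bound to Rap1B, which falls as exchange proceeds. Conditions include 50 uM competing GDP, 5 and 30 min reads, and a later cAMP challenge for antagonist detection.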
# [6] = biological target: Rap guanine nucleotide exchange factor 3 (Homo sapiens) (UniProt O95398); assay: Counterscreen qHTS for agonist of cAMP-regulated guanine nucleotide exchange factor 3 (EPAC1) (AID 1645889); further: nearly all actives have a fitted effect of over 40% in size; further: potency means the concentration at half of the fitted maximal effect
# How it was run: as §1
SMILES,Potency [1],Potency [2],Potency [3],Potency [4],Potency [5],Potency [6],activation [3],"activity change, negative = inhibition [5]",activation [6],outcome [4]
O=C(N[C@@H](Cc1c[nH]c2ccccc12)C(=O)O)OCC1c2ccccc2-c2ccccc21,inactive,inactive,inactive,inactive,inactive,inactive,,,,
Cc1cc(C)c(C)c(S(=O)(=O)Nc2cccc(S(=O)(=O)Nc3ccccc3C(=O)O)c2)c1C,39.8 µM (active),inactive,,inactive,,,"4.6% [at 17.1 µM, percent relative to cAMP agonist control]",-6.25% [at 30.8 µM],0.792% [at 30.8 µM],
COc1ccccc1CNC(=O)CCCn1nc(C)c2c(C)n(-c3ccc(C)cc3)nc2c1=O,inactive,inactive,inactive,,inactive,inactive,,,,inactive [at 12.7 µM]
COC(=O)C1=C(C)N(Cc2ccco2)C(=O)/C1=C\c1ccc(N(C)C)cc1,inactive,inactive,inactive,inactive,inactive,inactive,,,,
O=S(=O)(Nc1nccs1)c1ccc(NCc2cc(Br)cc(Br)c2O)cc1,56.2 µM (active),inactive,,1.51 µM (active),,,"-0.584% [at 17.1 µM, percent relative to cAMP agonist control]",9.07% [at 30.8 µM],31.2% [at 30.8 µM],
COC(=O)c1cc2sc(Cl)cc2n1Cc1c(C)cc(C)cc1C,inactive,inactive,inactive,inactive,inactive,inactive,,,,
Nc1ccc2ccccc2c1C(=O)c1ccccc1,inactive,inactive,inactive,inactive,inactive,inactive,,,,
COc1cc(C2c3c(oc4ccccc4c3=O)C(=O)N2c2nc(C)c(C)s2)ccc1O (stereo unspecified),inactive,inactive,inactive,inactive,inactive,inactive,,,,
CC(C)Sc1nc2sccc2c(=O)n1-c1ccccc1,inactive,inactive,inactive,42.6 µM (active),inactive,inactive,,,,
COC(=O)c1cc2sccc2n1Cc1ccc(F)cc1,inactive,inactive,inactive,inactive,inactive,inactive,,,,
O=C(CC[C@H]1O[C@@H](n2ccc(=O)[nH]c2=O)[C@H](O)[C@@H]1O)NCc1cccc2ccccc12,inactive,inactive,inactive,inactive,inactive,inactive,,,,
CC(=O)Oc1c(Sc2ccccc2[N+](=O)[O-])c(C)nn1C(C)(C)C,42.6 µM (active),inactive,inactive,inactive,inactive,inactive,,,,
CCOC(=O)C1=C(C)OC(N)=C(C#N)C1c1ccc(OC)c(CSc2ccccn2)c1 (stereo unspecified),inactive,inactive,,inactive,,,"7.18% [at 17.1 µM, percent relative to cAMP agonist control]",-6.88% [at 30.8 µM],28.3% [at 30.8 µM],
COc1cccc(C2=NN(C(C)=O)C(c3cccs3)C2)c1 (stereo unspecified),inactive,inactive,inactive,inactive,inactive,inactive,,,,
N#C/C(=C/c1ccc(N2CCOCC2)o1)c1nc2ccccc2[nH]1,inactive,112 µM (active),89.1 µM (active),42.6 µM (active),inactive,63.1 µM (active),,,,
COc1ccc(N(C)C(=O)CC2(CC(=O)O)CCCCC2)cc1,inactive,inactive,,inactive,,,"8.49% [at 17.1 µM, percent relative to cAMP agonist control]",1.07% [at 30.8 µM],2.37% [at 30.8 µM],
C(=N\N1CCN(C(c2ccccc2)c2ccccc2)CC1)/c1ccc2c(c1)OCO2,inactive,inactive,inactive,84.9 µM (active),inactive,inactive,,,,
CN(C(=O)COC(=O)/C=C/c1ccc2c(c1)OCO2)c1c(N)n(Cc2ccccc2)c(=O)[nH]c1=O,inactive,inactive,inactive,inactive,inactive,inactive,,,,
Cc1ccc(S(=O)(=O)/N=C2\C=C(Nc3cccc(C(=O)O)c3)C(=O)c3ccccc32)c(C)c1,26.9 µM (active),inactive,inactive,inactive,inactive,inactive,,,,
COc1ccc(C(C)=NNc2ccc([N+](=O)[O-])cc2S(=O)(=O)Nc2ccccc2C(=O)O)c(OC)c1,37.9 µM (active),inactive,inactive,75.7 µM (active),inactive,inactive,,,,
COc1ccc(N2CCN(C(=O)c3sc4nc(-c5ccc(F)cc5)cn4c3C)CC2)cc1,inactive,inactive,inactive,inactive,inactive,inactive,,,,
CN(Cc1ccccc1N1CCCC1)C(=O)c1cc2cc(Cl)ccc2o1,inactive,inactive,inactive,inactive,inactive,inactive,,,,
COc1cc(CCc2ccccc2)c(C(=O)O)c(O)c1CC=C(C)C,42.6 µM (active),inactive,inactive,inactive,inactive,inactive,,,,
COC(=O)c1cn(C(=O)c2cc(OC)c(OC)c(OC)c2)c2ccccc12,inactive,inactive,inactive,inactive,inactive,inactive,,,,
COc1cccc(/C=C2\SC(=S)N(NS(=O)(=O)c3ccccc3)C2=O)c1OC,33.8 µM (active),inactive,inactive,37.9 µM (active),inactive,inactive,,,,
COc1cc(/C=C(\C#N)C(=O)NC(C)C)cc(Cl)c1O,inactive,inactive,inactive,inactive,inactive,inactive,,,,
